What was measured:
Experiment in all cases: thermal shift delta Tm vs DMSO control; higher = stronger stabilization (binding)
Details in all cases: 12.5 µM; protein concentration 2 µM
LOC_OS02G45750-cb003 = tested on: LOC_OS02G45750-cb003
Outline: (§1)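 Compounds dissolved in DMSO were added to purified rice kinase domain constructs, which had been expressed in E. coli, for differential scanning fluorimetry. Each well held 19.5 μl of 2 μM kinase in 100 mM potassium phosphate pH 7.5, 150 mM NaCl, 10% glycerol and 5 × SYPRO Orange. Fluorescence was followed from 25°C to 95°C at a rate of 0.05°C/s. Shifts in Boltzmann-fitted melting temperature are triplicate means relative to DMSO-only protein.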

LOC_OS02G54510-cb004 = tested on: LOC_OS02G54510-cb004
Outline: as §1

LOC_OS03G04050-cb001 = tested on: LOC_OS03G04050-cb001
Outline: as §1

LOC_OS03G12390-cb001 = tested on: LOC_OS03G12390-cb001
Outline: as §1

LOC_OS03G27990-cb004 = tested on: LOC_OS03G27990-cb004
Outline: as §1

LOC_OS03G50450-cb001 = tested on: LOC_OS03G50450-cb001
Outline: as §1

LOC_OS03G50810-cb003 = tested on: LOC_OS03G50810-cb003
Outline: as §1

LOC_OS04G35114-cb001 = tested on: LOC_OS04G35114-cb001
Outline: as §1

LOC_OS04G38480-cb003 = tested on: T1, LOC_OS04G38480-cb003
T1 sequence (whole entry): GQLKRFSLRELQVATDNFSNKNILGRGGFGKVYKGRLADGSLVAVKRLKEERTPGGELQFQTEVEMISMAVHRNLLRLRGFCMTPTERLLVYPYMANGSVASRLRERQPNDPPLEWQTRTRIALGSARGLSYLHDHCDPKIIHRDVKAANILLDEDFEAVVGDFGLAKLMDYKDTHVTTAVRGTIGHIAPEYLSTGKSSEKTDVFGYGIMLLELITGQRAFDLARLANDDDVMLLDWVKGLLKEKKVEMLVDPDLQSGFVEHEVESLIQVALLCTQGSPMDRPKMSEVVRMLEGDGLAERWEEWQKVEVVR
Outline: as §1

LOC_OS04G41100-cb001 = tested on: T2, LOC_OS04G41100-cb001
T2 sequence (whole entry): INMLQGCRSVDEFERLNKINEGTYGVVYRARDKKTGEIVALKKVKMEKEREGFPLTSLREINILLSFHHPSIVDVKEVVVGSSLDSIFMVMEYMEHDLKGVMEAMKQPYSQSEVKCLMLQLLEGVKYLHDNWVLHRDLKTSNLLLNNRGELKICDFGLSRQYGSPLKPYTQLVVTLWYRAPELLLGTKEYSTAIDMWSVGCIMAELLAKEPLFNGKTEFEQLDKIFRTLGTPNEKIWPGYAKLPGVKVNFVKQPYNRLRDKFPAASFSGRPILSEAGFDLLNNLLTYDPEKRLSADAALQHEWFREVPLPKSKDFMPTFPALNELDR
Outline: as §1

LOC_OS04G57630-cb004 = tested on: LOC_OS04G57630-cb004
Outline: as §1

LOC_OS05G07850-cb002 = tested on: LOC_OS05G07850-cb002
Outline: as §1

LOC_OS05G16824-cb004 = tested on: LOC_OS05G16824-cb004
Outline: as §1

LOC_OS05G28520-cb001 = tested on: LOC_OS05G28520-cb001
Outline: as §1

LOC_OS05G30820-cb001 = tested on: LOC_OS05G30820-cb001
Outline: as §1

LOC_OS05G43570-cb004 = tested on: LOC_OS05G43570-cb004
Outline: as §1

LOC_OS06G16330-cb003 = tested on: LOC_OS06G16330-cb003
Outline: as §1

LOC_OS06G22820-cb001 = tested on: T3, LOC_OS06G22820-cb001
T3 sequence (whole entry): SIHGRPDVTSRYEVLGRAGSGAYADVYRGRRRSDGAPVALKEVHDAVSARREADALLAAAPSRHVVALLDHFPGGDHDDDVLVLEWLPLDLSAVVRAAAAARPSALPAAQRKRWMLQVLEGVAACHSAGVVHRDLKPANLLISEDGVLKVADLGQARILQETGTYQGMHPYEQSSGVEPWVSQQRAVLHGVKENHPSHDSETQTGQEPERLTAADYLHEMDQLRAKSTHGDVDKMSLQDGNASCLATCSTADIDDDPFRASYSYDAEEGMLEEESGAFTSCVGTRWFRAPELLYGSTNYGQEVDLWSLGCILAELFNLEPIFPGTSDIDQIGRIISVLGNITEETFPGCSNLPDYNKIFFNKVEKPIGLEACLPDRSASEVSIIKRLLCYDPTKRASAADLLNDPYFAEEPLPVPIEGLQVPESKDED
Outline: as §1

LOC_OS07G06570-cb004 = tested on: LOC_OS07G06570-cb004
Outline: as §1

LOC_OS07G07230-cb001 = tested on: LOC_OS07G07230-cb001
Outline: as §1

LOC_OS06G16330-cb003, sequence (as listed by the source): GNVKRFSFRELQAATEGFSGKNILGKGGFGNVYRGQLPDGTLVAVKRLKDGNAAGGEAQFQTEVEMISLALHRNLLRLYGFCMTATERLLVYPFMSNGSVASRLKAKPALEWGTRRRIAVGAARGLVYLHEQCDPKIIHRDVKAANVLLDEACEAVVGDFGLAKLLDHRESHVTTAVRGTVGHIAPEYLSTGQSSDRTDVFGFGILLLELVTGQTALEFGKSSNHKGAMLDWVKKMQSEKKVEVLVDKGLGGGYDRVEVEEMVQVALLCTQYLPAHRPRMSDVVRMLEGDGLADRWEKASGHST

Row | Compound | thermal shift delta Tm (LOC_OS02G45750-cb003) | thermal shift delta Tm (LOC_OS02G54510-cb004) | thermal shift delta Tm (LOC_OS03G04050-cb001) | thermal shift delta Tm (LOC_OS03G12390-cb001) | thermal shift delta Tm (LOC_OS03G27990-cb004) | thermal shift delta Tm (LOC_OS03G50450-cb001) | thermal shift delta Tm (LOC_OS03G50810-cb003) | thermal shift delta Tm (LOC_OS04G35114-cb001) | thermal shift delta Tm (LOC_OS04G38480-cb003) | thermal shift delta Tm (LOC_OS04G41100-cb001) | thermal shift delta Tm (LOC_OS04G57630-cb004) | thermal shift delta Tm (LOC_OS05G07850-cb002) | thermal shift delta Tm (LOC_OS05G16824-cb004) | thermal shift delta Tm (LOC_OS05G28520-cb001) | thermal shift delta Tm (LOC_OS05G30820-cb001) | thermal shift delta Tm (LOC_OS05G43570-cb004) | thermal shift delta Tm (LOC_OS06G16330-cb003) | thermal shift delta Tm (LOC_OS06G22820-cb001) | thermal shift delta Tm (LOC_OS07G06570-cb004) | thermal shift delta Tm (LOC_OS07G07230-cb001)
1 | O=C(NCCO)c1cccc(-c2cc(Nc3ccc(OC(F)(F)F)cc3)ncn2)c1 | -1.95 °C | 0.81 °C | 0.63 °C | -0.13 °C | 0.4 °C | 0.68 °C | 0.15 °C | 0.49 °C | 0.52 °C | 0.56 °C | -0.03 °C | 1.54 °C | 0.97 °C | -0.03 °C | 0.29 °C | 0.15 °C | 1.76 °C | 0.84 °C | 0.21 °C | -0.33 °C
2 | Cc1cc2c(F)c(Oc3ncnn4cc(OC[C@@H](C)O)c(C)c34)ccc2[nH]1 | 1.84 °C | -0.24 °C | 0.46 °C | -0.04 °C | 1.01 °C | 0.21 °C | 0.22 °C | 5.26 °C | 1.05 °C | 0.62 °C | 0.32 °C | 2.97 °C | -0.74 °C | 0.85 °C | 0.47 °C | -0.02 °C | 0.19 °C | 0.53 °C | 0.51 °C | 0.51 °C
3 | CNC(=O)c1ccc(-c2cnc3ncc(Cc4ccc5ncccc5c4)n3n2)cc1F | 0.61 °C | 0.23 °C | 0.48 °C | -0.1 °C | 0.21 °C | 0.36 °C | 0.27 °C | 0.19 °C | 2.02 °C | 0.27 °C | 0.55 °C | 0.67 °C | -1.29 °C | 0.04 °C | 0.18 °C | 0.63 °C | -2.08 °C | 0.46 °C | 1.26 °C | 0.89 °C
4 | Clc1ccc(Nc2nnc(Cc3ccncc3)c3ccccc23)cc1 [Vatalanib (PTK787) 2HCl] | 0.06 °C | 0.03 °C | 0.21 °C | -0.24 °C | 0.02 °C | -0.09 °C | -0.01 °C | 0.3 °C | -0.05 °C | 0.49 °C | -0.2 °C | -0.28 °C | -1.81 °C | -0.19 °C | 0.45 °C | 0.05 °C | 0.09 °C | 0.55 °C | 0.43 °C | 0.41 °C
5 | COc1c(C)c(C(=O)c2ccc(N)c(C(=O)O)c2)n2ccccc12 | 0.38 °C | 0.3 °C | 0.46 °C | -0.07 °C | 0.21 °C | 0.58 °C | 0.22 °C | 0.79 °C | 0.31 °C | 0.29 °C | 0.19 °C | 0.78 °C | -2.73 °C | 0.86 °C | 0.51 °C | 0.58 °C | -0.18 °C | 0.47 °C | 1.2 °C | 0.36 °C
6 | Nc1nc2cc(-c3ccc4ncc(C(=O)N5CCOCC5)n4c3)ccc2o1 [Serabelisib (INK-1117,MLN-1117,TAK-117)] | 1.65 °C | 0.12 °C | 0.57 °C | 0.22 °C | 0.37 °C | 0.93 °C | 0.42 °C | 1.85 °C | 0.6 °C | 0.51 °C | 0.92 °C | 2.64 °C | 6.24 °C | 0.55 °C | 0.04 °C | 0.35 °C | 0.24 °C | 0.5 °C | 1.85 °C | 0.61 °C
